The results in this text go back to PubChem BioAssay (Tox21).

Inconclusive results are not listed. Where a call stands in place of a potency, no number is given. The source holds several records for some structures; these can differ, active in one and inactive in another. The source made the active and inactive calls. Calls follow the shape of the full dose curve.
Potency is read from the fitted curve at half-maximal effect.

The nature of the test: qHTS assay to identify small molecule antagonists of the sonic hedgehog signaling (Shh) pathway (AID 1259369). Also: nearly all actives have a fitted effect of over 45% in size. Conditions: NIH/3T3 Gli1-Luc reporter, Shh antagonist, luminescence 24 h; series mostly up to 92.4 µM. An excerpt:
U.S. Tox21 Program National Center for Advancing Translational Sciences [NCATS] NIH Chemical Genomics Center [NCGC] U.S. Environmental Protection Agency [EPA] National Institutes of Environmental Health Sciences [NIEHS] National Toxicology Program [NTP] U.S. Food and Drug Administration [FDA] Tox21 Assay Overview: The sonic hedgehog (Shh) pathway is essential for normal embryonic development. Dysregulation of the Shh pathway can cause severe developmental defects in organs. Therefore chemicals that interfere with the pathway are potential developmental toxicants. A cell line designated 3T3Gli1-Luc (DMB/OARSA/CFSAN/FDA, Laurel, MD), a NIH/3T3 derived clone containing stably integrated Gli1-Luc reporter is used to detect chemical interference of the Shh pathway, by changes in the expression of the firefly Luc gene under the control of the Gli1 transcriptional response element. This cell line was used to screen Tox21 libraries for identifying and prioritizing the potential developmental toxicants that interfere Shh pathway. Conditioned medium-stimulated mode was used to screen for chemicals inhibiting Shh signaling.
Tox21 Assay Protocol Summary: 3T3 Gli1-Luc cells were dispensed at 2,000 per well in 5uL of culture medium into white solid bottom 1536-well plates (Greiner Bio-One, Monroe, NC) using a Multidrop Combi (Thermo Scientific, Waltham, MA) dispenser. The assay plates were incubated at 37 C and 5% CO2 for 4hr, and then 23nL of compounds dissolved in DMSO and positive control were transferred using a Pintool station (Wako, San Diego, CA). The compound transfer was followed by the addition of 1ul conditioned medium or assay buffer using two separate tips of Flying Reagent Dispenser (FRD, Aurora Discovery, San Diego, CA). The assay plates were incubated at 37C and 5% CO2 for 24hr. For luciferase read, 4uL of Amplite Luciferase reporter gene assay reagent (AAT Bioquest, Inc. Sunnyvale, CA) was added to each well of the assay plates using FRD and incubated at room temperature for 30min. The luminescence signal was measured using a ViewLux plate reader (Perkin Elmer, Shelton, CT).
Regarding `CC(=O)Nc1ccccc1C`, the Potency entry was “inactive”. For the compound `Cc1c(C(=O)NN2CCCCC2)nn(-c2ccc(Cl)cc2Cl)c1-c1ccc(Cl)cc1`, the Potency entry was “inactive”. On the same count and under the same terms, in the case of `O=C1NCCN1` it was “inactive”; in that of `C=CC(C)=CCC=C(C)C`, “inactive”. Regarding `CC1C2CC(CC2C2CCCC(O)C2)C1(C)C` (stereo not given), the Potency result is “inactive”. For `CC1=CC(=O)CC(C)(C)C1(O)/C=C/C(C)=C\C(=O)O` (stereo not given), the Potency result is “inactive”. With `COc1cc2[nH]c(=O)[nH]c(=O)c2cc1OC`, the Potency result is “inactive”.

In the case of `Oc1cc(O)c(Cl)cc1Cl`, the Potency entry is “inactive”. On to `Cc1nccn1-c1ccc(Sc2cccc(C3(C(N)=O)CCOCC3)c2)cc1`, for which the Potency was 3.06 µM (active). As to `c1ccc(COCc2ccccc2)cc1`, the Potency result was “inactive”.

For the compound `CCC(Cc1ccccc1)(C(=O)c1ccc(N2CCOCC2)cc1)N(C)C` (stereo not given), the Potency is 19.3 µM (active). Consider `CC1=C(/C=C/C(C)=C\C=C\C(C)=C\C(=O)O)C(C)(C)CCC1`, for which the Potency result is “inactive”. As for `CO[C@H]1C=CO[C@@]2(C)Oc3c(C)c(O)c4c(O)c(c5c(c4c3C2=O)=NC2(CCN(CC(C)C)CC2)N=5)NC(=O)/C(C)=C\C=C/[C@H](C)[C@H](O)[C@@H](C)[C@@H](O)[C@@H](C)[C@H](OC(C)=O)[C@@H]1C`, the Potency is 23.8 µM (active). Same read-out and setting: in the case of `CCC(=O)Oc1ccc(/C(CC)=C(\CC)c2ccc(OC(=O)CC)cc2)cc1` it was 24.3 µM (active).

As for `c1cnc2c(n1)CCCC2`, the Potency entry was “inactive”. As for `OCC1CC=CCC1` (stereo not given), the Potency entry is “inactive”.

Take `O=C(O)c1ccccc1NCCc1ccccc1`: the Potency entry is “inactive”.

Take `Cc1ccccc1N1C(=O)c2cc(S(N)(=O)=O)c(Cl)cc2NC1C` (stereo not given): the Potency entry was “inactive”. On the same count and under the same terms, with `COC(=O)CC(=O)C(C)(C)C` the entry was “inactive”; with `c1cc[c]([Bi]([c]2ccccc2)[c]2ccccc2)cc1`, 13.7 µM (active).

For the compound `CCCCCCCCCOC(C)=O`, the Potency result was “inactive”.

`CO[C@@]12[C@H](COC(N)=O)C3=C(C(=O)C(C)=C(N)C3=O)N1C[C@@H]1N[C@@H]12`: the Potency was 0.298 µM (active). With `C=CC(=O)NCOCC(C)C`, the Potency entry is “inactive”. Same read-out and setting: with `Cc1cc(O)c(C(C)C)cc1Cl` the figure was 15.4 µM (active) and inactive; with `Nc1c(I)cc(I)c(C(=O)N(CCC(=O)O)c2ccccc2)c1I`, “inactive”.

As to `CCCCN(CCCC)C(=S)SSC(=S)N(CCCC)CCCC`, the Potency is 1.91 µM (active). Still for that read-out and setting: in the case of `CCC(C(=O)OCCN(CC)CC)c1ccccc1` (stereo not given) it was “inactive”. Turning to `C=CCNc1nc(NCC=C)nc(N2CCN(C(c3ccc(F)cc3)c3ccc(F)cc3)CC2)n1`, the Potency result was “inactive”. Consider `O=C(N/N=C/c1ccc([N+](=O)[O-])o1)c1ccc(O)cc1`, for which the Potency was 11.9 µM (active). On the same count and under the same terms, in the case of `CC(=O)[C@H]1CC[C@H]2[C@@H]3C=CC4=CC(=O)CC[C@@]4(C)[C@@H]3CC[C@]12C` it was 11.9 µM (active).

In the case of `CN1C(=O)CC(C)(c2ccccc2)C1=O` (stereo not given), the Potency result is “inactive”. As to `COc1ccc([C@@H]2Sc3ccccc3NC(=O)[C@@H]2O)cc1`, the Potency entry was “inactive”. Still for that read-out and setting: in the case of `CCN(Cc1cccc(S(=O)(=O)O)c1)c1ccc(C(=C2C=CC(=[N+](CC)Cc3cccc(S(=O)(=O)[O-])c3)C=C2)c2ccccc2)cc1` it was “inactive”; in that of `CC[C@@H]([C@H](C)O)n1ncn(-c2ccc(N3CCN(c4ccc(OC[C@@H]5CO[C@@](Cn6cncn6)(c6ccc(F)cc6F)C5)cc4)CC3)cc2)c1=O`, 0.188 µM (active). For `CC(=O)Oc1ccc2c(c1)CC[C@@H]1[C@@H]2CC[C@]2(C)[C@@H](O)CC[C@@H]12`, the Potency is 1.19 µM (active). For the compound `CCCCCCCCCCCCCCCCBr`, the activity change, negative = inhibition is 18.7% [at 19 µM] (inactive). With `CC(C)CCCC(=O)O`, the Potency result is “inactive”. Regarding `O=C(/C=C/c1ccccc1)OCCCc1ccccc1`, the Potency entry was “inactive”.

For `ON(Cc1ccccc1)Cc1ccccc1`, the Potency entry was “inactive”. Same read-out and setting: in the case of `CC(=O)N(c1onc(C)c1C)S(=O)(=O)c1ccc(N)cc1` it was “inactive”.
